# An excerpt weighted towards active compounds, which were near 2.4% of everything screened.
# D2 PAM-1 – positive allosteric modulators of human D2 dopamine receptor; HEK293 T-REx D2, calcium flux, EC20 dopamine potentiation; P14416; potentiation, % at 10 µM; 340,000 compounds, 0.34% hits;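 active means potentiation over 3 SD above the plate norm, cut at about 30% in these data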
# Target sequence (P14416 whole entry, looked up): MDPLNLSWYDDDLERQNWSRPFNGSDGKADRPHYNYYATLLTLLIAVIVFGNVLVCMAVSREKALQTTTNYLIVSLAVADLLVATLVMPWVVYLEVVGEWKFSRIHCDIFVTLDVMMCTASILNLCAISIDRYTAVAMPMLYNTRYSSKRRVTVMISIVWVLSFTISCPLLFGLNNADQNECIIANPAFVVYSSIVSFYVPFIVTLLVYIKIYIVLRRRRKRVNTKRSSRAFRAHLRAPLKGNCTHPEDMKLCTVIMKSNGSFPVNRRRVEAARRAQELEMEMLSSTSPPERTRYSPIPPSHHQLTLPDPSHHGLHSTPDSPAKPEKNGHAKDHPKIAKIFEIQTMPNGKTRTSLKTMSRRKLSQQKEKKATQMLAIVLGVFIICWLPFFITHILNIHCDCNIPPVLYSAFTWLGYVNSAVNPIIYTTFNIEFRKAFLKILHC
#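 Tetracycline-induced HEK293 T-REx cells force-coupled to calcium signalling expressed D2; compounds were pin-added after a 10 s baseline, read kinetically 180 s, then an EC20 dopamine challenge followed with a further 180 s calcium read.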
# D2 antag – antagonists of human D2 dopamine receptor; P14416; HEK293 TREx D2 cells, calcium flux, dopamine EC80; inhibition, % at 10 µM; 340,000 compounds, 2% hits; in the data active means inhibition above about 30%; inactive means below that, where a call was filed
#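 HEK293 T-REx D2 cells, tet-induced, calcium dye no-wash. Cpd pintool add, 180 s kinetic, then EC80 DA, 180 s kinetic. Ca flux read.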
# D2 PAM-2 – human D2 receptor positive allosteric modulation; potentiation, % (test concentration not listed); DiscoveRx D2 beta-arrestin cells, luminescence, 90 min; 100% = 57 uM dopamine signal; 360,000 compounds, 0.23% hits; P14416; in the data active means potentiation above about 50%; inconclusive means mostly about 30% to 49%
#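 PathHunter D2 cells, attached overnight at 37 deg C, received compound in DMSO plus dopamine at EC20 (50 nM final) for 90 min at 37 deg C. Beta-arrestin recruitment was read as luminescence after 1 h with detection reagent at ambient temperature.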
# D2 ag-1 – agonists of human D2 dopamine receptor (beta-arrestin); AID 624465; DiscoveRx PathHunter D2 beta-arrestin, luminescence, 90 min; 100% = 57 uM dopamine signal; 360,000 compounds, 0.084% hits; P14416; activation, % (concentration not given with the values); in the data active means activation above about 40%; inconclusive means between about 15% and that limit
#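 Agonist mode: compounds alone added to overnight-plated D2 PathHunter cells for 90 min at 37 C, with 57 uM final dopamine (EC100) defining full response. Beta-arrestin recruitment detected by chemiluminescent reagent, read after 1 h at ambient temperature.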
# D2 ag-2 – agonists of human D2 dopamine receptor. activation, % at 2 µM. P14416. AID 485358. HEK293 T-REx D2 cells, calcium flux agonist mode. 340,000 compounds, 0.53% hits;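 active means activation over 3 SD above normal in the single-dose calcium agonist read, cut at about 30% in these data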
#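 Calcium-flux readout, 1 cycle/sec over 180 s following compound pin transfer, in inducible HEK293 Trex D2 cells (force-coupled); dopamine controls included. Positive calcium responses during this window marked compounds as potential agonists.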
# Hits are given with their value; i = inactive; ? = inconclusive; nt = no result shown; ! = a repeat was not active.
SMILES,D2 PAM-1,D2 antag,D2 PAM-2,D2 ag-1,D2 ag-2
CCOC(=O)c1c(C)[nH]c(N=Nc2ccccc2)c1C,i,67,i,i,i
O=C(O)CC1(CC(=O)N2CCOCC2)CCCC1,36,i,i,i,i
COc1ccc(S(=O)(=O)N2CCN(C(=O)[C@@H]3CCC(=O)N3C3OC(=O)c4ccccc43)CC2)cc1 (stereo partly specified),i,51.5,i,i,i
CCOC(=O)c1cc(C)n(CC2CCC(C(=O)Nc3cccc(C)c3)CC2)c1C (stereo unspecified),i,nt,nt,nt,i
CCN(Cc1ccccc1)C(c1cccs1)c1nnnn1C1CCCCC1 (stereo unspecified),i,i,i,i,i
CCOc1ccccc1CNC(=O)c1oc2c(c1C)-c1[nH]ncc1CC2,i,nt,nt,nt,i
COc1ccc(NC(=O)c2cn(-c3ccccc3)nc2-c2ccncc2)cc1,i,68,i,i,i
COC(=O)c1ccc(C2c3c(-c4ccccc4O)n[nH]c3C(=O)N2Cc2cccnc2)cc1 (stereo unspecified),i,nt,nt,nt,i
CCOC(=O)c1[nH]c2ccccc2c1NC(=O)c1cc(OC)c(OC)c(OC)c1,nt,nt,i,i,nt
Cc1c(NS(=O)(=O)c2ccc(NC(=O)CCC(=O)O)cc2)c(=O)n(-c2ccccc2)n1C,i,30.1,i,i,i
COc1ccc(-c2cn3nc(SCC(=O)Nc4ccc(C)c(Cl)c4)ccc3n2)cc1,i,nt,nt,nt,i
COc1cc(NC(=O)CC2C(=O)N(c3ccc(Cl)cc3)C(=O)N2Cc2cccs2)cc(OC)c1 (stereo unspecified),i,nt,nt,nt,i
OC(COc1ccccc1CNCc1cccnc1)CN1CCc2ccccc2C1 (stereo unspecified),i,i,i,i,i
COCCNC(=O)c1sc2nc3n(c(=O)c2c1C)CCC3,i,nt,nt,nt,i
Cc1ccccc1C(=O)O/N=C(\N)c1ccccc1,i,i,i,?,i
Cc1ccc(S(=O)(=O)N2CCC(C(=O)N3CC(C)OC(C)C3)CC2)cc1 (stereo unspecified),i,50,i,i,i
COc1cc(CN(C)CCc2ccccc2)ccc1OCc1ccccc1,i,36.3,i,i,i
COc1ccc(/C=C/c2nnc(NC(=O)CSc3ccc(C)cc3)s2)cc1,nt,nt,i,i,nt
Cc1cccc(Nc2ncnc(N)c2[N+](=O)[O-])n1,i,i,i,i,i
Cc1ccc(C(CC(=O)Nc2cc(C)cc(C)c2)N2Cc3ccccc3C2=O)cc1 (stereo unspecified),i,nt,nt,nt,nt
NC(=O)C1CCN(S(=O)(=O)c2cccc(S(=O)(=O)N3CCCCC3)c2)CC1,i,70.4,i,i,i
O=C(c1ccccc1)N1CCC(CC2CC(c3cccc(Br)c3)=NO2)(C(=O)NCC2CCCCC2)CC1 (stereo unspecified),i,31,i,i,i
CN1C(C(=O)Nc2ccc(OC(F)(F)F)cc2)=CC(c2ccc3c(c2)OCO3)=NS1(=O)=O,75.3!,i,i,i,i
COc1cc(/C=C(\C#N)c2nc3ccccc3[nH]2)cc(OC)c1O,i,i,i,i,36
O=C(N/N=C/c1cccc([N+](=O)[O-])c1)c1cc2ccccc2o1,i,33,i,i,i
SMILES,D2 PAM-1,D2 antag,D2 PAM-2,D2 ag-1,D2 ag-2
CCc1ccc(S(=O)(=O)c2nnn(-c3cccc(C)c3)c2N)cc1,i,nt,nt,nt,i
Cc1ccc2nc(N3C(=O)C(O)=C(C(=O)c4ccco4)C3c3ccc(C)o3)sc2c1 (stereo unspecified),i,31.0,i,i,i
COc1ccc(OCC(O)CNC(=O)Nc2cc(C)cc(C)c2)cc1 (stereo unspecified),i,30.1,i,i,i
Cn1c(=O)c2cn3ncccc3c2n(C)c1=O,i,i,nt,nt,i
CCOC(=O)C(Cc1cc(C(C)=O)ccc1OC(C)C)C(=O)OCC,i,54.2,i,i,i
COC(=O)[C@H]1[C@H](c2ccccc2)[C@H](C(=O)OC)O[C@H]1c1ccccc1,nt,nt,i,i,nt
COc1ccc(-c2ccc3c(c2)c(C#Cc2ccsc2)c(-c2cc(OC)cc(OC)c2)n3C)cc1,nt,nt,i,i,nt
Cc1ccc(-c2ccc([C@H]3[C@H]4C=CC[C@@H](C)[C@@H]4C(=O)N3Cc3ccccc3)c(F)c2)cc1,i,33,i,i,i
Cc1cc2c(s1)Nc1ccccc1N=C2N1CCN(C)CC1,nt,77,nt,nt,nt
COc1ccc(NC(=O)CCN2C(=O)c3ccncc3C2=O)cc1OC,i,34,i,i,i
O=c1[nH]c2ccccc2nc1/C=C(\O)c1cccs1,i,i,i,i,65
CN1CCN(c2nc(-c3cccs3)nc3ccccc23)CC1,i,32.3,i,i,i
O=S(=O)(Nc1cccc(S(=O)(=O)N2CCOCC2)c1)c1ccc2c(c1)OCCO2,i,i,i,i,i
Cc1ccc(NC(=O)CNCc2cccs2)c(Br)c1,i,31.6,i,i,i
O=S(=O)(NCCc1nnc2ccc(SCc3cccnc3)nn12)c1ccccc1,31.8,i,i,i,i
CCc1ccccc1Nc1nn2c(=O)c3ccc(C(=O)NC(C)c4ccccc4)cc3nc2s1 (stereo unspecified),i,nt,nt,nt,i
COc1ccc(-c2nc(CCNC(=O)c3c(F)cccc3Cl)cs2)cc1,i,nt,nt,nt,i
CCN1C(=O)/C(=C/c2ccc(N3CCCC3)cc2)NC1=S,i,i,i,i,59.4
CCOC(=O)c1[nH]c2ccc(OCC)cc2c1NC(=O)CN1CCN(c2ccccn2)CC1,i,36,i,i,i
O=c1nc(Nc2cccc(Cl)c2)oc2cc(Cl)oc(=O)c12,i,31.6,i,i,i
Nc1nccc(-c2ccc(-n3cccc3)cc2)n1,49.6,i,i,i,i
CCCN(Cc1nnc(-c2cccs2)o1)C(=O)CN1C(=O)NC2(CCC(C)CC2)C1=O (stereo unspecified),i,i,i,i,i
O=C(CNC(=O)c1cccc(-n2cnnn2)c1)Nc1ccc(F)c(F)c1,i,38,i,i,i
O=C(NC1CCCCC1)C(c1ccncc1)N(C(=O)c1csnn1)c1ccc(F)cc1 (stereo unspecified),i,37,i,i,i
CCOC(=O)c1cc(NC(=O)CN2CCCC2)cc(C(=O)OCC)c1,36,i,i,i,i
SMILES,D2 PAM-1,D2 antag,D2 PAM-2,D2 ag-1,D2 ag-2
COc1ccccc1N1CCN(c2ncnc3c2cnn3-c2cc(Cl)ccc2C)CC1,i,nt,nt,nt,i
COc1cc(C(C)=O)ccc1OCC(O)CN1CCN(c2ccccn2)CC1 (stereo unspecified),i,93,i,60,78
Cc1ccc(CNC(=O)c2cnc(N3CCCCC3)c3ccccc23)cc1,i,nt,nt,nt,i
COc1ccc(C(=O)NC2CC3CCCC(C2)N3Cc2ccccc2)c(OC)c1 (stereo unspecified),i,86,i,i,i
COc1ccc(CNC(=O)CCc2nc(-c3ccc(C)cc3)no2)c(OC)c1,i,nt,nt,nt,i
COc1cccc(C(c2sc3nc(-c4ccco4)nn3c2O)N2CCN(C)CC2)c1 (stereo unspecified),i,nt,nt,nt,i
CC(C)(C)c1ccc2c(c1)OCC(C(=O)O)O2 (stereo unspecified),113,nt,i,i,nt
O=C(Nc1nc2ccccc2s1)c1cccc(S(=O)(=O)N2CCc3ccccc32)c1,nt,nt,i,i,nt

# From PubChem
